Giardia killer – Giardia lamblia killing; Giardia lamblia trophozoite viability; activity change, % at 7.66 µM, hits read low; 340,000 compounds, 0.15% hits; AID 540267; in the data active = activity change below about -80%; inconclusive = between about -30% and that limit;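 also: parasites exposed to compound for two days anaerobically before the ATP read; % is scaled to controls: 0 for no effect and ±100 for the full control effect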
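Killing of trophozoites was scored by loss of ATP luminescence after a 48 hrs anaerobic exposure to compounds at 37 deg C, using 100 cells per well.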
IL1B secr inh – blocks inflammasome-driven IL-1 beta release; THP-1 LPS/ATP IL-1B secretion, AlphaLISA, 16 h; active compounds read low; activity change, % at 57.5 µM; 360,000 compounds, 4.7% hits; in the data active = activity change below about -50%; inconclusive = mostly about -30% to -49%; also: % is scaled to controls: 0 for no effect and ±100 for the full control effect
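Secreted IL-1B measured by AlphaLISA bead assay after 16 h compound exposure of THP-1 cells; compounds (final up to 57.5 uM) added 1 h before LPS (250 ng/mL) and ATP (1.25 mM) stimulation; lower signal means less secretion.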
HT1080-NT tox – kills 2HG-producing HT-1080-NT fibrosarcoma cells; HT-1080-NT fibrosarcoma viability, CellTiter-Glo ATP luminescence, 48 h; Potency, µM (titrated, usually from 46.1 µM), for the others: top-dose activity, negative = less viability, usual class: cytotoxic; 360,000 compounds, 1.6% hits;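 also: NT is the 2HG producing partner of a matched IDH1 knockdown line; potency is read from the fitted curve at half-maximal effect; 0% = DMSO-treated cells and -100% = media-only wells without cells; nearly all actives have a fitted effect of over 55% in size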
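Read-out is CellTiter-Glo luminescence after 10 minutes at room temperature, following 48 hours' compound treatment of HT-1080-NT cells (750 cells/well, RPMI, 5% FBS, 37 degrees C).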
HepG2 tox-1 – counter-screen for TGF-b inhibitors: cytotoxicity in HepG2 cells; AID 588856; 410,000 compounds, 0.76% hits; HepG2 CAGA-GFP viability, ATP luminescence, 18 h; Potency, µM (top dose mostly 46.1 µM), without a hit: at the highest dose activity change, negative = cytotoxicity, usual class: cytotoxic; also: potency is read from the fitted curve at half-maximal effect
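CellTiter-Glo luminescence gave cytotoxicity after 18 hours at 37 degrees C. The cells were HepG2 CAGA-GFP in 1% FBS DMEM, stimulated with 500 pg/mL TGF-beta after compound addition. %Activity was normalised to no-cell wells (complete cell-killing) and DMSO (no toxicity), and curves were fitted and classified.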
TGFb inhibitor – TGF-b pathway inhibition. HepG2 CAGA-GFP TGF-b/SMAD3 reporter, GFP fluorescence, 18 h; TGF-beta stimulated, 500 pg/mL final. Potency, µM (highest dose often 46.1 µM), inactives show at the highest dose activity, negative = inhibition, hits mostly inhibitors. 410,000 compounds, 1.2% hits. AID 588855; also: potency is read from the fitted curve at half-maximal effect; % is scaled to controls: 0 for no effect and ±100 for the full control effect; nearly all actives have a fitted effect of over 65% in size
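Cell-based qHTS in HEPG2 carrying a CAGA-GFP Smad reporter; compounds added before 500 pg/mL final TGF-beta, 18 h incubation at 37 degrees C, GFP fluorescence quantified per cell by imaging cytometry.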
HT1080 IDH1KD tx – kills HT-1080 cells with IDH1 knockdown; HT-1080 IDH1 knockdown viability, ATP luminescence, 48 h; Potency, µM (series often up to 46.1 µM), inactives show top-dose activity, negative = toxicity, usual class: cytotoxic; 360,000 compounds, 2% hits; AID 686971;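 also: potency is read from the fitted curve at half-maximal effect; 0% = DMSO wells and -100% = cell-free medium wells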
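CellTiter-Glo luminescence after 48 h compound exposure at 37 degrees C of IDH1-knockdown HT-1080 cells in 5% FBS RPMI. %Activity scaled between DMSO wells and cell-free media wells, with curves fitted and assigned curve classes.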
TGFb CAGA inh – confirmation of TGF-b signaling inhibitors in HepG2 reporter cells; Potency, µM (highest dose often 46.1 µM), for the others: at the top dose activity, negative = inhibition, hits mostly inhibitors; HepG2 CAGA-GFP TGF-b reporter, GFP fluorescence, 18 h; cells stimulated with TGF-beta, 500 pg/mL; 1,600 compounds, 63% hits; shares compounds with TGFb inhibitor; also: potency is read from the fitted curve at half-maximal effect; % is scaled to controls: 0 for no effect and ±100 for the full control effect; nearly all actives have a fitted effect of over 65% in size
HepG2 tox-2 – counter-screen for TGF-b inhibitors: cytotoxicity in HepG2 cells; shares compounds with TGFb inhibitor; HepG2 CAGA-GFP viability, ATP luminescence, 18 h; cells stimulated with TGF-beta, 500 pg/mL; Potency, µM (series often up to 46.1 µM), without a hit: at the top dose activity, negative = cytotoxicity, most hits filed as inhibitors; 1,600 compounds, 27% hits; also: potency is read from the fitted curve at half-maximal effect; % is scaled to controls: 0 for no effect and ±100 for the full control effect; nearly all actives have a fitted effect of over 70% in size
CCL64 TGFb inh – blocks TGF-b signaling in CCL64 reporter cells | shares compounds with TGFb inhibitor | CCL64 CAGA-GFP reporter, TGF-b stimulated, GFP fluorescence, 18 h | Potency, µM (series often up to 46.1 µM), for inactives: at the highest dose activity, negative = inhibition, most hits filed as inhibitors | AID 720536 | 1,600 compounds, 41% hits; also: potency is read from the fitted curve at half-maximal effect; nearly all actives have a fitted effect of over 65% in size
COP TGFb inh – validation of TGF-b inhibitors in HepG2 COP promoter reporter | 1,600 compounds, 3% hits | shares compounds with TGFb inhibitor | Potency, µM (doses to about 46.1 µM), for inactives: at the top dose activity, negative = inhibition, usual class: inhibitors | HepG2 COP-GFP TGF-b reporter, GFP fluorescence, 18 h; cells stimulated by added recombinant TGF-beta | AID 720537; also: potency is read from the fitted curve at half-maximal effect; nearly all actives have a fitted effect of over 70% in size
Active calls of the source: *; ? = inconclusive; . = not tested or not shown. Hits are enriched below; roughly 6.5% of the tested compounds scored in any of these assays. Unless noted, calls follow the shape of the dose curve; as a rule, active = well fitted curve in the direction sought with a large enough effect; inconclusive = small, poorly fitted or top-dose-only effect, or another doubt; inactive = no such curve, though single readings can be large; an effect the other way counts as inactive or inconclusive.

SMILES | Giardia killer | IL1B secr inh | HT1080-NT tox | HepG2 tox-1 | TGFb inhibitor | HT1080 IDH1KD tx | TGFb CAGA inh | HepG2 tox-2 | CCL64 TGFb inh | COP TGFb inh
OCCCn1c(CCCNc2nc(-c3cccc(Br)c3)cs2)nc2cc(Cl)c(N3CCCCC3)cc21 | 6.3 | 0.0 | 18.4µM* | -8.0% | 10µM* | ? | 13µM* | -23.1% | ? | 36.7%
Nc1ncc(Br)cc1S(=O)(=O)Nc1cc(C(F)(F)F)cc(C(F)(F)F)c1 | 5.8 | -5.1 | 18.4µM* | -50.7% | 5.62µM* | 3.66µM* | 6.51µM* | 11.6µM* | ? | 34.5%
CC(C)NCC(O)COc1ccc(CC(N)=O)cc1 (stereo unspecified) | 2.8 | 17.8 | 27.0% | -11.9% | 5.3% | 16.4% | . | . | . | .
O=C(CN(C(=O)CCC(=O)Nc1nccs1)c1cccc(F)c1)NCc1ccc(F)cc1 | -5.4 | 19.9 | 3.8% | 7.3% | -4.2% | -1.5% | . | . | . | .
CCOCCCNC(=O)C(c1ccc(Cl)cc1)N1CCN(C(=O)c2ccco2)CC1 (stereo unspecified) | 13.6 | 17.7 | 15.1% | 8.0% | 3.8% | 13.1% | . | . | . | .
CC[C@]12c3[nH]c4ccc(Cl)cc4c3CCN1C(=O)[C@@H](CC(=O)NC/C=C(\C)CCC=C(C)C)C[C@@H]2C(=O)N1CCN(C(=O)C2CC2)CC1 | -24.1 | ? | ? | -67.8% | 10µM* | 20.6µM* | ? | ? | 20.6µM* | 65.7%
COc1ccc(Cl)cc1Cn1c(C)c(C(=O)NCc2ccc(F)cc2)sc1=O | . | -3.8 | -29.6% | 1.9% | 14.1µM* | ? | ? | -21.1% | ? | 6.9%
CCOC(=O)c1ccc(Nc2nc(C(=O)OCC)nc3ccccc23)cc1 | 8.6 | -1.6 | -23.3% | -24.7% | 0.0% | ? | . | . | . | .
O=C(CCNc1cccc(F)c1)c1cccc([N+](=O)[O-])c1 | 8.4 | -86.0* | ? | 9.6% | 12.6µM* | ? | 10.3µM* | ? | ? | 2.9%
CCOc1ccc(NC(=S)NC(=O)c2ccco2)cc1 | -8.0 | 25.1 | 14.5% | -10.3% | -14.5% | 6.9% | . | . | . | .
COc1cc2c(c(OC)c1OC)-c1ccc(OC)c(=O)cc1C(NC(=O)c1ccccc1)CC2 (stereo unspecified) | -15.6 | 10.3 | 0.0731µM* | -16.5% | ? | 0.0206µM* | ? | 0.2% | ? | ?
O=S1(=O)C=C(SCCN2CCCCC2)c2ccccc21 | 4.2 | ? | 11.0% | -47.5% | 1.3% | 14.8% | . | . | . | .
CC(C)NC(=O)C1CCN(C(=O)c2cc3sccc3n2Cc2ccc(Cl)cc2)CC1 | . | . | . | -45.8% | ? | . | . | . | . | .
Cc1ccc(NC(=O)Cn2c(O)c(N=NC(=O)c3ccncc3)c3ccccc32)cc1 | 1.7 | 53.2 | 13.8% | -2.8% | -0.7% | 13.0% | . | . | . | .
CCOc1ccccc1CNS(=O)(=O)c1ccc(-c2cnc(C3CC3)o2)cc1 | 2.3 | 32.1 | 7.31µM* | -27.7% | 10µM* | 1.16µM* | 5.8µM* | ? | 8.2µM* | -10.4%
CC(NC(=O)CC(O)(C(F)(F)F)C(F)(F)F)c1ccccc1 (stereo unspecified) | -9.0 | 12.1 | 0.1% | -6.9% | -6.8% | -6.5% | . | . | . | .
CC(=O)c1ccccc1OCCOc1ccccc1C(C)=O | -5.5 | 0.0 | 8.8% | 4.4% | 7.2% | 6.1% | . | . | . | .
CC[C@]12c3[nH]c4ccc(Cl)cc4c3CCN1C(=O)[C@@H](CC(=O)NCc1cccc(C(F)(F)F)c1)C[C@@H]2C(=O)N1CCN(C(=O)c2ccco2)CC1 | 6.4 | -13.1 | ? | 6.3% | 12.6µM* | ? | 16.4µM* | ? | 10.3µM* | 63.8%
N#CCc1ccc(NC(=O)/C=C/c2ccc([N+](=O)[O-])o2)cc1 | ? | -97.8* | 3.26µM* | 11.2µM* | 7.08µM* | 2.91µM* | 2.59µM* | 5.8µM* | 9.2µM* | ?
CCC1=Nc2cc(C(=O)NCc3ccco3)ccc2Sc2ccc(C)cc21 | -11.4 | 2.7 | 1.3µM* | -24.6% | ? | 1.3µM* | 2.31µM* | -18.1% | 1.46µM* | 10.6%
Cc1ccc(N(CC(=O)NC(C)c2ccccc2)S(=O)(=O)c2c(C)noc2C)cc1 (stereo unspecified) | -7.1 | -2.5 | 0.1% | -25.6% | ? | 11.6% | . | . | . | .
COc1cccc(NC(=O)c2ccc(-c3ccc([N+](=O)[O-])cc3)o2)c1 | -4.9 | ? | -21.3% | -14.9% | -12.1% | -1.0% | . | . | . | .
Cc1ccc(SCC2(O)CCN(S(=O)(=O)c3ccc(Cl)cc3)CC2)cc1 | 29.9 | -17.8 | -16.0% | -21.9% | -14.3% | -22.4% | . | . | . | .
CN1C(=O)Cc2cc(S(=O)(=O)N3CCN(c4ccc(Cl)cc4)CC3)ccc21 | 1.9 | 21.4 | 1.2% | 1.0% | -1.3% | 1.3% | . | . | . | .

High-throughput results: PubChem BioAssay, National Center for Advancing Translational Sciences (NCATS)
